# Test results from PubChem BioAssay AID602139 (NMMLSC, 2011).
# The list shows a part of the results. Values without a mark were called inactive. Cut-off read from the data, not from the text of the source: active = inhibition above about 32%; inactive = the rest.
# System: Botulinum neurotoxin type A light chain protease (Clostridium botulinum A str. ATCC 3502)
# Test: inhibition of botulinum toxin A LC protease – biochemical, flow cytometry, cherry pick 1, confirmation (AID 602139)
# Conditions: multiplex microsphere protease assay, at 10 µM, active compounds read high
row,SMILES,inhibition [%]
1,COc1ccccc1C1CCN(C(=S)Nc2ccc(Br)cc2)CC1,0.8
2,CN1CCN(c2ccc(NC(=O)c3ccccc3)cc2)CC1,1.8
3,CCOc1ccc(NC(=O)CC(Cc2ccc(Cl)cc2)C(=O)O)cc1 (configuration not stated),-0.4
4,CCCSc1nc2sc3c(c2c(=O)n1-c1ccc(OC)cc1)CCN(C)C3,1.8
5,O=C(Nc1nnc(CCc2ccccc2)s1)C1CCCO1 (configuration not stated),-0.5
6,CCOCCn1c(-c2ccccc2)nc2ccccc21,-0.1
7,Cc1ccc2[nH]cc(CCNC(=O)C3CCCCC3)c2c1,-0.1
8,COc1ccc(NS(=O)(=O)c2cc(C(=O)Nc3ccccc3C(=O)O)ccc2C)cc1,0.6
9,CC1CCN(C(=O)c2ccc(S(=O)(=O)Cc3cc(F)ccc3F)c([N+](=O)[O-])c2)CC1,0.4
10,Cc1ccc(-c2nc(-c3cccnc3)sc2CC(=O)Nc2ccc(C)c(Cl)c2)cc1,7.8
11,COC(=O)CN(c1nc(C)c(Cl)c(OC)n1)S(=O)(=O)c1ccc(C)cc1,1.8
12,CCCN1C2CCCC1CC(NC(=O)c1cccc(OC)c1)C2 (configuration not stated),0.4
13,COc1cc2cc(CN(CCN3CCCC3)C(=O)Nc3ccccc3Cl)c(=O)[nH]c2cc1OC,-2.7
14,Cc1cc(S(=O)(=O)NC2CCCC2)ccc1-n1cnnn1,0.3
15,OC(c1ccc(Cl)cc1)C(CN1CCOCC1)c1ccccc1 (configuration not stated),2.5
16,COc1ccccc1-n1c(-c2cc(-c3ccco3)[nH]n2)n[nH]c1=S,1.5
17,COc1ccc(Br)cc1CNCCc1cccc(Cl)c1,1.5
18,O=C(O)c1cc(S(=O)(=O)NC2CCCc3ccccc32)ccc1O (configuration not stated),0.7
19,CC(C)Cc1nnc(NC(=O)CCC(=O)Nc2ccc3cn[nH]c3c2)s1,-0.8
20,CC1CCc2c(sc3nc4n(c(=O)c23)CCS4)C1 (configuration not stated),0.4
21,COCc1cc(=O)[nH]c(SC)n1,0.2
22,Cc1onc(-c2ccccc2Cl)c1C(=O)NCCn1ccc2ccccc21,2.7
